Screening results (PubChem BioAssay)
An excerpt weighted towards active compounds, which were near 22% of everything screened.
CYP2C19 activ = increases human CYP2C19 enzyme activity | AID 1025 | recombinant CYP2C19, luciferin-H EGE luminescence; active compounds read high; 0 = fully inhibited enzyme, 1 = untreated enzyme | 96,000 tested, under 10 active | activation factor at 5 µM | P33261;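 active means activation factor of at least 2 at 5 µM in the primary screen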
Target sequence (P33261 whole entry, looked up): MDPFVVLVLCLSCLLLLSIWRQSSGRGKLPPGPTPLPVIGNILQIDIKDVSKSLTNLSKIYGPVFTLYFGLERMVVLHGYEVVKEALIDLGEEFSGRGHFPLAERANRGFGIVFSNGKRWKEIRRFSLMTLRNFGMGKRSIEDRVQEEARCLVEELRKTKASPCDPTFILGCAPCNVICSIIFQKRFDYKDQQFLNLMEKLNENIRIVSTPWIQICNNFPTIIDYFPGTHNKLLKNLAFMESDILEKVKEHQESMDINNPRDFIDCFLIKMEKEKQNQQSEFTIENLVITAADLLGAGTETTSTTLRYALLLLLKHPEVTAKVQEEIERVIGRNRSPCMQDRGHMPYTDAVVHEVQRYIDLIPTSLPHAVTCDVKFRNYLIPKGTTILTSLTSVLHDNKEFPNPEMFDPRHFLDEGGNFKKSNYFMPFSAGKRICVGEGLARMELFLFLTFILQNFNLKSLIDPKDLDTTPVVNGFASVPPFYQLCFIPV
CYP2C19 inh = inhibitors of human CYP2C19; hit rate 21% among 96,000; CYP2C19 Supersomes, luciferin-H EGE luminescence, 30 min; P33261; AID 778; inhibition, % at 5 µM;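 active means CYP2C19 inhibition above a set limit at 5 µM in the primary screen, cut at about 50% in these data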
CYP2C9 inh = inhibitors of human CYP2C9; P11712; CYP2C9 Supersomes, luciferin-H conversion, luminescence; inhibition, % at 5 µM; hit rate 20% among 96,000;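 active means blocking of liver enzyme CYP2C9 beyond about 50% at 5 µM, limit read from the data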
F-actin modifier = alters cytoskeleton assembly in HUVEC cells | HUVEC TNFa F-actin phalloidin imaging, high content | inhibition, % at 2 µM | hit rate 0.18% among 91,000 | AID 836;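 active means inhibition above the batch mean plus 3 SD and confirmed as a hit by visual image inspection, cut at about 30% in these data, passing the limit was not always enough; inconclusive means above the inhibition threshold but rejected on visual inspection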
CYP2C9 act = CYP2C9 (human) activation; activation factor at 5 µM; P11712; hit rate 1.4% among 96,000; recombinant CYP2C9, luciferin-H conversion, luminescence; active compounds read high; factor 1 = untreated enzyme, 0 = blocked; AID 1024;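 active means activation factor of 2 or more for CYP2C9 at a 5 µM dose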
E-sel TNF inh = blocks E-selectin expression induced by TNF alpha | inhibition, % at 2 µM | HUVEC TNFa-induced E-selectin immunofluorescence, high content | hit rate 0.71% among 120,000;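 active means inhibition above the batch mean plus 3 SD, and confirmed as a hit on visual image review, cut at about 43% in these data; inconclusive means passes the inhibition cutoff but fails visual image review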
Hits are given with their value; - = inactive; ? = inconclusive; . = no result shown.

SMILES | CYP2C19 activ | CYP2C19 inh | CYP2C9 inh | F-actin modifier | CYP2C9 act | E-sel TNF inh
Cc1cc2c(C)nc(Cc3ccccc3)nc2o1 | - | 74 | - | - | - | -
O=C(CSc1oc(-c2ccc(F)cc2)nc1S(=O)(=O)c1ccc(F)cc1)NCC1CCCO1 (stereo not given) | . | . | . | - | . | -
O=C(COC(=O)c1cc(=O)c2ccccc2o1)NCC1CCCCC1 | . | . | . | . | . | -
O=c1cc(-c2ccccc2)n(S(=O)(=O)c2ccccc2)o1 | - | 52 | - | - | - | -
Cc1cc(=O)oc(C)c1C(=O)n1nc(C)c2c1C[C@@H]1[C@H]2C1(C)C | - | - | 62 | . | - | -
COC(=O)CC(NC(=O)c1ccc(C)cc1)c1ccccc1 (stereo not given) | - | 69.0 | - | - | - | -
O=C(CN1C(=O)c2ccccc2C1=O)NCC(=O)OCC(=O)c1cccc([N+](=O)[O-])c1 | . | . | . | . | . | -
c1ccc(-c2nc(-c3ccccn3)no2)cc1 | . | . | . | - | . | -
O=C(N/N=C/c1cccs1)C1CC(=O)N(c2ccccc2)C1 (stereo not given) | . | . | . | . | . | -
Clc1ccc(Cn2ccc(-c3ccc4c(c3)OCO4)n2)cc1Cl | - | - | - | - | - | -
Cc1ccc(Cn2c(NCCCn3ccnc3)nc3c2c(=O)n(C)c(=O)n3C)cc1 | - | 98 | 99 | - | - | .
COc1ccc(OC)c(C(c2nnnn2C2CCCC2)N2CCc3ccccc3C2)c1 (stereo not given) | - | 80 | 54 | - | - | -
CCOC(=O)c1nnsc1Nc1ccc(C)c(C)c1 | . | . | . | . | . | -
COc1ccc2sc(N3C(=O)C4CC=C(C)CC4C3=O)nc2c1 (stereo not given) | - | 61.0 | 79.7 | . | - | -
CCc1ccccc1NC(=O)N1CCC(NC(=O)C(Cc2ccc(OC)c(OC)c2)NC(C)=O)CC1 (stereo not given) | - | - | - | - | - | -
CS(=O)(=O)N1CCCC(C(=O)NCc2ccc(F)cc2)C1 (stereo not given) | - | - | - | . | - | -
Cc1ccc(-n2nnnc2SCC(=O)NCCC2=CCCCC2)c(C)c1 | - | 71 | 80 | - | - | -
CC(=O)Nc1ccc(Oc2cc(NC(C)=O)cc([N+](=O)[O-])c2)cc1 | . | . | . | . | . | -
COc1cccc(C(=O)Nc2nc(-c3ccc(S(=O)(=O)N4CCOCC4)cc3)cs2)c1 | - | - | 83 | - | - | -
CC(NC(=O)C1CCC1)c1ccccc1 (stereo not given) | - | - | - | . | - | -
CN(CCO)c1cc(Sc2nc3ccccc3s2)c2nonc2c1[N+](=O)[O-] | - | - | - | - | - | -
COc1cccc(-c2nnc(-c3ccc(C)o3)o2)c1 | . | . | . | - | . | -
CCOC(=O)c1ccc(NC(=O)CCc2ccc(C)o2)cc1 | - | - | 55 | - | - | -
N#Cc1c(C(F)(F)F)cc(-c2ccccc2)[nH]c1=O | - | - | 58 | - | - | -
O=C(CN1C(=O)COc2ccccc21)NCCC1=CCCCC1 | - | 81 | - | . | - | -
SMILES | CYP2C19 activ | CYP2C19 inh | CYP2C9 inh | F-actin modifier | CYP2C9 act | E-sel TNF inh
Cc1ccc(S(=O)(=O)Nc2cccc(-c3cn4ccsc4n3)c2)cc1 | - | 100 | 99 | - | - | -
CN(C)C(=O)COC(=O)c1cc(Cl)cc(Cl)c1N | - | - | - | - | - | -
CCC(=O)Nc1cccc(NC(=O)c2ccc(C)c([N+](=O)[O-])c2)c1 | - | - | - | - | - | -
CC(=O)Nc1ccc(SCC(=O)c2cc(C)n(Cc3cccs3)c2C)cc1 | - | - | 63 | - | - | -
CN=C(Nc1ccccc1OC)SC1CC(=O)N(c2ccc(C(=O)OC)cc2)C1=O (stereo not given) | - | - | - | - | - | -
CCOC(=O)C1CCN(S(=O)(=O)Cc2ccccc2)C1=O (stereo not given) | - | 77 | - | - | - | -
O=C(/C=C1\NC2(CCCC2)Cc2ccccc21)C(=O)N/N=C/c1ccc(O)c(O)c1 | . | . | . | . | . | -
O=C(OCC1OC(n2cnc3c(N(C(=O)c4ccccc4)C(=O)c4ccccc4)ncnc32)C(O)C1F)c1ccccc1 (stereo not given) | - | 80 | 94 | - | - | -
CCOC(=O)Cn1c2[n+](c3ccccc31)CC(O)CS2 (stereo not given) | - | - | - | . | - | -
O=C(O)CCC(=O)NC1CCCCCCC1 | - | - | - | 100 | - | -
O=C(CNC(=O)c1ccco1)NCC(=O)OCc1ccc(C(=O)Oc2ccc(Cl)cc2)cc1 | - | - | 58 | - | - | -
O=C(CCCNC(=O)/C(=C\c1ccc(F)cc1)NC(=O)c1ccccc1)OCc1ccccc1 | - | 63 | - | - | - | -
CC(C)CCNC(=O)COc1ccc2c(c1)C(=O)CC(C)(C)O2 | - | 74 | 80 | . | - | -
C#CC[N+](C)(C)CC#Cc1ccc(Cl)cc1 | . | . | . | . | . | -
Cc1ccc(NC(=O)c2ccc(CSc3nccc(C)n3)cc2)cc1 | - | - | 64 | - | - | -
Cc1cc(N2CCN(S(=O)(=O)c3ccccc3)CC2)c2ccccc2n1 | - | 65 | - | - | - | .
Cc1nc2ccccc2nc1CSc1nnc(N)s1 | - | 54 | - | - | - | -
O=c1c2[nH]c3cccc(Cl)c3c2ncn1Cc1ccncc1 | - | 58 | 52 | - | - | -
CCN(CC)C(=O)CN(c1ccc(Cl)cc1)S(=O)(=O)c1ccccc1 | - | 68 | - | ? | - | -
Cc1sc2nc(C)n(/N=C/c3ccc(O)cc3)c(=O)c2c1C | - | - | - | . | - | -
COc1ccccc1C(=O)Nc1ccc(C)cc1C(=O)c1ccccc1 | . | . | . | . | . | -
CCC(=O)N(CC)Cc1cc(=O)[nH]c2ccccc12 | . | . | . | . | . | -
CSC1=N/C(=C\c2ccccc2F)C(=O)S1 | - | 63 | - | - | - | -
O=C(CCCC(=O)N(CC(=O)NC1CCCC1)Cc1ccc2c(c1)OCO2)Nc1ccccn1 | - | 59.8 | 59.9 | - | - | -
CCCNC(=O)c1c[nH]c2ccc(S(=O)(=O)N(C)c3ccc(OCC)cc3)cc2c1=O | - | - | 83 | - | - | -
SMILES | CYP2C19 activ | CYP2C19 inh | CYP2C9 inh | F-actin modifier | CYP2C9 act | E-sel TNF inh
O=C(CN1CCN(Cc2ccc(F)cc2Cl)C1=O)NCCc1ccccc1 | - | 54.5 | 57.7 | - | - | .
CCn1c2ccccc2c2cc(N)ccc21 | - | 93 | - | - | - | -
COc1ccc(Cl)cc1S(=O)(=O)Oc1ccc(NC(C)=O)cc1 | . | . | . | - | . | -
O=C(CCN1CCc2ccccc2C1)Nc1ccccc1 | - | 91.4 | 60.5 | - | - | .
CC1Cc2ccccc2N1C(=O)CSc1nnc2n1C(C)(C)Cc1ccccc1-2 (stereo not given) | - | 73.9 | 56.3 | . | - | -
CNC(=S)N(Cc1cccs1)Cc1cc2ccc(OC)cc2[nH]c1=O | . | . | . | . | . | -
